Only some compounds are listed: those with a hit (about 3.4% of all), similar ones and a draw of the others.
IMPase Li cell – qHTS Assay for Identifying the Cell-Membrane Permeable IMPase Inhibitors: Potentiation with Lithium | CHO-M1 cells, IP1 TR-FRET (IP-One), carbachol + lithium | Potency, µM (highest dose often 59.4 µM), for inactives: at the highest dose activity, negative = IMPase inhibition, usual class: inhibitors | 0.35% of 210,000 active | AID 1457, 2008;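 also: IP1 builds up when IMPase is blocked and the TR-FRET signal falls; potency is read from the fitted curve at half-maximal effect; plate controls were basal vehicle for no effect and high inhibitor control for full effect; nearly all actives have a fitted effect of over 50% in size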
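Concentration–response in CHO-M1 cells, lithium-potentiated; 30 min at 37C. IP1 detected by competitive TR-FRET after 10 min lysis at RT. Hill-fitted AC50.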
PNC inhibitor – High Content Assay for Compounds that inhibit the Assembly of the Perinucleolar Compartment; PC3M PTB-GFP, PNC prevalence imaging, 16 h; active compounds read low; activity change (PNC), negative = inhibition, % at 10 µM; 3.1% of 140,000 active;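 active = readout at or below -70, meaning at least 70% loss of cells showing the perinucleolar compartment, a nuclear body marking cancer cells; inconclusive = readout between -30 and a set limit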;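 also: plate controls were DMSO wells for no effect and camptothecin positive control wells for full effect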
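Compounds are pinned in duplicate onto adhered PC3M cells stably expressing GFP-tagged PTB and incubated 16 h at 37 C. Cells are then fixed, nuclei stained with Hoechst, and PNC-positive cells counted.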
NPSR antag – qHTS Assay for Antagonists of the Neuropeptide S Receptor: cAMP Signal Transduction. Q6W5P4. CHO-NPSR cells, cAMP TR-FRET, antagonist mode. Potency, µM (top dose mostly 38.3 µM), without a hit: top-dose activity change, negative = inhibition, hits mostly inhibitors. 1% of 220,000 active; also: potency is read from the fitted curve at half-maximal effect; % is scaled to controls: 0 for no effect and ±100 for the full control effect; nearly all actives have a fitted effect of over 50% in size
Target sequence (Q6W5P4 whole entry, looked up): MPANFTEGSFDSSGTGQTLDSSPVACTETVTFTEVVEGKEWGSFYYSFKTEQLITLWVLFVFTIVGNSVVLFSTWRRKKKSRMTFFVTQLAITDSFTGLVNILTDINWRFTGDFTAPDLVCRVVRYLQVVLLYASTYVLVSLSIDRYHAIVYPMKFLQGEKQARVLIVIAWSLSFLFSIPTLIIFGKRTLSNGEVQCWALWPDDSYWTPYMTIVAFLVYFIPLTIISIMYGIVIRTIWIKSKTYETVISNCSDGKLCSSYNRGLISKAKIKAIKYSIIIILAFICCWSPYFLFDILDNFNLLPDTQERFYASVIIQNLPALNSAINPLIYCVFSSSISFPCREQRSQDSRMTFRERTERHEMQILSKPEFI
HTT aggregate – qHTS Multiplex Assay to Identify Dual Action Probes in a Cell Model of Huntington: Aggregate Formation (GFP); 1.1% of 220,000 active; PC12 HttQ103-GFP aggregates, Acumen cytometry, 40 h; Potency, µM (doses to about 46.1 µM), for inactives: top-dose activity change, negative = inhibition, most hits filed as inhibitors; also: potency is read from the fitted curve at half-maximal effect; % is scaled to controls: 0 for no effect and ±100 for the full control effect; nearly all actives have a fitted effect of over 60% in size
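Read-out: GFP aggregate count by laser scanning cytometer (488 nm excitation, 500-530 nm emission, 1–25 µm objects >6 SD above background). Cells: PC12, inducible HTTex1-Q103-GFP, 100 nM tebufenozide; compounds titrated.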
HTT cytoprotect – qHTS Multiplex Assay to Identify Dual Action Probes in a Cell Model of Huntington: Cytoprotection (ATP). PC12 HTT-Q103 induced, cytoprotection, ATP luminescence, 40 h. Potency, µM (doses to about 56.4 µM), inactives show cytoprotection (ATP increase), actives largely listed as activators. 0.14% of 230,000 active; also: potency is read from the fitted curve at half-maximal effect; % of control where 0% means no effect; nearly all actives have a fitted effect of over 45% in size
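Rat PC12, Q103 Htt exon1-GFP fusion, ecdysone promoter; tebufenozide inducer 100 nM final; compound titration; qHTS, 1500 cells/well; ATPlite luminescent read.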
IMPase inh – qHTS Assay for Identifying the Cell-Membrane Permeable IMPase Inhibitors. Inositol monophosphatase 1 (Rattus norvegicus), P97697. CHO-M1 cells, IP1 accumulation, HTRF TR-FRET ratio. inhibition (IP1 accumulation), % at 46.1 µM. 120,000 tested, under 10 active; active = well fitted curve in the direction sought with a large enough effect in the signal ratio, not every such curve was filed as active; inconclusive = small, poorly fitted or top-dose-only effect, or a change in a side signal; inactive = no such curve, though single readings can be large or run the other way; the % refers to the signal ratio;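 also: cells stimulated with carbachol in lithium chloride buffer; plate controls were DMSO basal wells for no effect and reference inhibitor wells for full effect; higher means more IMPase inhibition seen as more IP1 and lower FRET ratio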
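CHO-M1 cells (CHO stably expressing M1 receptor), compound up to 46 uM final, stimulated with carbachol (50 uM as added) in buffer with 50mM LiCl, pH 7.4, 30 min at 37C. Cytosolic IP1 read by TR-FRET; AC50 from Hill fits.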
* = called active by the depositor; ? = inconclusive; . = no result shown; [ ] = dose if it differs, or a comment. Unless noted, calls follow the shape of the dose curve; as a rule, active = well fitted curve in the direction sought with a large enough effect; inconclusive = small, poorly fitted or top-dose-only effect, or another doubt; inactive = no such curve, though single readings can be large; an effect the other way counts as inactive or inconclusive.

SMILES	IMPase Li cell	PNC inhibitor	NPSR antag	HTT aggregate	HTT cytoprotect	IMPase inh
COc1ccc(C(=O)c2ccc(C)cc2)c(O)c1	.	.	.	-13%	-45%	.
C=CCn1cccc(/C=C/C(=O)c2ccc(C(C)(C)C)cc2)c1=S	11%	48	-51%	25µM*	.	.
COc1ccc(CSc2nncn2N)cc1[N+](=O)[O-]	-7%	-89*	13%	7%	3%[10 µM]	.
COCc1nc2ccccc2n1CCCOc1ccccc1	-7%[38.3 µM]	-106*	-11%[46.1 µM]	-14%	-8%	4
COc1ccc(-n2c(=O)c(CCc3ccccc3)nc3cncnc32)cc1	9%	.	.	.	6%	.
N#CC(C#N)=c1ccc2c(c1)NC1(CCCCC1)N=2	158%[38.3 µM]	?	10µM*	?	?	?
C=CCn1c(SCc2ccccc2)nc2scc(-c3ccc(C)o3)c2c1=O	-4%[38.3 µM]	82	0%[46.1 µM]	6%	-8%	?
O=C1N/C(=C/c2ccc(N3CCOCC3)o2)C(=O)N1c1ccccc1	51%	?	-37%	?	-14%[0.074 µM]	.
O=C1[C@H]2[C@H]3[C@H](O)[C@H](O)C/C(=N/OC[C@@H](O)COCc4ccco4)[C@H]3CC[C@@H]2C(=O)N1c1cccc(Oc2ccccc2)c1	.	.	.	.	-77%[10 µM]	.
CC(=O)Oc1c(S(=O)(=O)c2ccccc2)c(C)nn1C(C)(C)C	-3%[38.3 µM]	?	-7%[46.1 µM]	0%	0%	-2
CC1=C(C(=O)OC(C)C)C(c2ccc(F)cc2)NC(=O)N1 (stereo not drawn)	2%	?	4%[46.1 µM]	-3%	1%[10 µM]	1
c1ccc2c(c1)[nH]c1c3ccccc3sc21	.	.	-27%	-22%[9.22 µM]	-12%[10 µM]	.
Oc1ccc(CN2CCN(c3ccccc3)CC2)c2cccnc12	3%	-100*	-9%[46.1 µM]	-31%	17%[10 µM]	7
N#CC1=C(N)Oc2cc(N)ccc2C1c1cccnc1 (stereo not drawn)	0%	-9	10%	-16%	.	.
CCC1CCCCN1S(=O)(=O)c1ccc(NC(=O)CSc2ncccc2C(=O)O)cc1 (stereo not drawn)	-8%[38.3 µM]	-2	-6%[46.1 µM]	4%	-13%	-2
Cc1nc2scc(-c3ccc(C(C)(C)C)cc3)c2c(=O)n1N	16%	.	-33%	?	-76%	.
CC(C)c1cc(N2CCC(=O)NC2=O)cc(C(=O)O)c1O	-8%	-114*	10%	-24%	.	.
CCN(c1ccc(OC)cc1)c1ncnc2nc[nH]c12	28%[38.3 µM]	0	12%[46.1 µM]	5.6µM*	-30%[10 µM]	1
CC1=CC2=NC(=O)/C(=C\c3cccn3CCOc3ccccc3C)C(=N)N2O1	5%	.	10µM*	?	-79%	.
Nc1[nH]c(=S)[nH]c(=O)c1N=Nc1c(Br)cc(S(N)(=O)=O)cc1Br	-15%	.	.	.	-28%[10 µM]	.
Clc1ccc(-c2nnc(CSc3nnc(-c4cccs4)n3Cc3ccccc3)o2)cc1	18%	-11	-8%	?	.	.
FC(F)(F)c1nc(N2CCCC2)ncc1-c1nnnn1-c1ccc(Cl)cc1	4%[38.3 µM]	-25	?	?	3.5µM*	3
O=C(Cn1c2c(sc1=O)C1c3ccccc3OCC1CS2)Nc1ccc(Cl)c(Cl)c1 (stereo not drawn)	11%	56	-11%	2.8µM*	4%[10 µM]	.
CCC(=O)Nc1ccc(Br)c(Cl)c1	4%	?	14%[46.1 µM]	-9%	-2%[0.074 µM]	-2
O=C(CSc1nnc(-c2ccco2)n1Cc1ccccc1)NC(=O)NCc1ccccc1	8%[38.3 µM]	-92*	-30%[46.1 µM]	-3%	-47%	-2
CC(C)C[C@@H](CC(=O)N[C@H](CC(=O)N[C@@H]1CCCC[C@H]1C(=O)N[C@H](CC(=O)N[C@@H](CCC(=O)O)CC(=O)O)Cc1c[nH]c2ccccc12)C(C)C)NC(=O)[C@@H]1CCCC[C@H]1N	5%	.	.	.	-36%	.

High-throughput results as filed in PubChem.
